# Source: PubChem (National Center for Advancing Translational Sciences (NCATS))
# Sampled rows, rich in hits. Any-hit rate of the full collection: about 18%.
# TDP1 block: blocks human tyrosyl-DNA phosphodiesterase 1 | recombinant TDP1, AlphaScreen DNA substrate cleavage | 350,000 compounds, 0.28% hits | AID 485290 | Q9NUW8 | Potency, µM (series often up to 130 µM), for the others: at the top dose activity change, negative = inhibition, usual class: inhibitors; note: nearly all actives have a fitted effect of over 40% in size
# Target sequence (Q9NUW8 whole entry, looked up): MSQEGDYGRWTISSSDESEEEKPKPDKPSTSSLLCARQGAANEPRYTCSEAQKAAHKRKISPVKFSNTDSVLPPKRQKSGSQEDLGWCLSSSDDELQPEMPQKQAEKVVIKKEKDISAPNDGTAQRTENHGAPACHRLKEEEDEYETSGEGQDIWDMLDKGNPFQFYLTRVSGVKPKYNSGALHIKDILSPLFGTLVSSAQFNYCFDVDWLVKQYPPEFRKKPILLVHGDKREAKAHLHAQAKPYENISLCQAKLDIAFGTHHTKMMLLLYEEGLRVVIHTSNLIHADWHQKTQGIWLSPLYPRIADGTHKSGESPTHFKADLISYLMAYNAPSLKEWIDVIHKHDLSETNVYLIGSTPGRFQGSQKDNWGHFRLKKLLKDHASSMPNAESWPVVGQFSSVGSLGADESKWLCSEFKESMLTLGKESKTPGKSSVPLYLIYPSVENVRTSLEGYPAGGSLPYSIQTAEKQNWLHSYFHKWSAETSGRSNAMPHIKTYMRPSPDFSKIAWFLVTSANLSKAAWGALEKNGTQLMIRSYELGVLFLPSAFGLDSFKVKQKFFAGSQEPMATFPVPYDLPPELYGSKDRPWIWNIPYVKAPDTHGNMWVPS
#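 Enzyme-compound mixtures sat 15 min at room temperature, followed by a 5 min reaction with 15 nM final substrate and 10 min with AlphaScreen beads. Recombinant human Tdp1 was used at 1 nM final.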
# KAT2A inh: GCN5L2 (KAT2A) acetyltransferase inhibition. GCN5L2 HAT assay, ThioGlo1 CoA-SH fluorescence. 390,000 compounds, 0.21% hits. AID 504327. Potency, µM (top dose mostly 58.9 µM), for the others: at the top dose activity change, negative = inhibition, most hits filed as inhibitors
#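 GCN5L2 (20 nM) in 50mM HEPES pH 7.5, 0.1mM EDTA, 0.01% Tween-20 preincubated 15 min with compounds at room temperature. Reaction started with H3(1-25) 75uM, acetyl-CoA 70uM, ThioGlo1 50uM; CoA-thiol fluorescence (Ex340/Em540) read at 0 and 20 min.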
# DT40 TDP1 CPT: growth inhibition of DT40 Tdp1-/-;hTDP1 cells with camptothecin (screen for TDP1 inhibitors); chicken DT40 Tdp1-/-;hTDP1 cells + 20 nM CPT, ATP luminescence, 48 h; Potency, µM (top dose mostly 46.2 µM), inactives show at the top dose activity change, negative = growth inhibition, most hits filed as inhibitors; 420,000 compounds, 12% hits; note: nearly all actives have a fitted effect of over 55% in size
#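 Chicken DT40 Tdp1-/- cells stably complemented with human TDP1 were seeded at 400 cells/well in medium containing 20 nM camptothecin, exposed to pin-transferred compounds, and grown at 37 °C for at least 48 hr. Viability was read as ATP luminescence.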
# TDP1 cell noCPT: qHTS for Inhibitors of human tyrosyl-DNA phosphodiesterase 1 (TDP1): qHTS in cells in absence of CPT; DT40 Tdp1-/- hTDP1 cells, no CPT, ATP luminescence, 48 h; Potency, µM (top dose mostly 46.2 µM), without a hit: at the top dose activity change, negative = growth inhibition, hits mostly inhibitors; 420,000 compounds, 15% hits; note: nearly all actives have a fitted effect of over 55% in size
#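 Compound effects on proliferation are scored in DT40 Tdp1-/-;hTDP1 cells in the absence of CPT. ATP levels (CellTiter-Glo luminescence) are recorded after a ≥48 hr, 37 °C incubation.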
# VDR inh: vitamin D3 receptor (human) inhibition | 400,000 compounds, 0.93% hits | AID 504847 | Potency, µM, for inactives: max response, negative = inhibition, usual class: inhibitors | VDR-SRC2-3 peptide fluorescence polarization, 2 h | P11473
#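 Signal is fluorescence polarization, reporting how far test compounds block the interaction of VDR with the SRC2-3 coregulator peptide after a 2 h room-temperature incubation.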
# PLK1 PBD inh: PLK1 (human) polo-box domain binding inhibition; Plk1 PBD binding of FITC phosphopeptide, fluorescence polarization; 360,000 compounds, 2.8% hits; Potency, µM, for the others: max response, negative = inhibition, actives largely listed as inhibitors; P53350; note: series mostly up to about 57 µM; nearly all actives have a fitted effect of over 65% in size
# * = called active by the depositor; ? = inconclusive; / = not tested or not shown; [ ] = dose if it differs, or a comment. Calls come from the whole dose curve; as a rule, active = well fitted curve in the direction sought with a large enough effect; inconclusive = small, poorly fitted or top-dose-only effect, or another doubt; inactive = no such curve, though single readings can be large; an effect the other way counts as inactive or inconclusive. % is set by controls: 0 for no effect and ±100 for the full control effect; potency is the fitted concentration of half-maximal effect.
SMILES,TDP1 block,KAT2A inh,DT40 TDP1 CPT,TDP1 cell noCPT,VDR inh,PLK1 PBD inh
O=C(C1CC1)N1CCc2cc(S(=O)(=O)N3CCN(c4ccccc4)CC3)ccc21,1%,0%,-17%,-28%,6%,6%
NC(=O)c1ccc(NC(=O)COC(=O)CC2Sc3ccccc3NC2=O)cc1 (stereo unspecified),0%,-6%,3%,-20%,3%,-8%
COc1ccc(Cn2nnnc2C(c2ccc(C)cc2)N2CCN(C3CCCC3)CC2)cc1 (stereo unspecified),2%,-10%,16µM*,9.2µM*,-7%,3%
COc1ccc(C(=O)Nc2ccnn2C2CCN(Cc3cnn(C)c3)CC2)cc1,0%,-2%,0%,14%,-15%,27µM*
COc1ccc(OC)c(CN2C(=O)CN(S(C)(=O)=O)CC2(C)C(=O)Nc2c(C)cccc2C)c1 (stereo unspecified),/,/,7%,-3%,/,3%
CC(=O)N1CCC2(CCCN(Cc3cc(C(F)(F)F)cc(C(F)(F)F)c3)C2)CC1,/,-1%,-22%,?,?,/
CC(=O)c1c(C)n(-c2cccc(Cl)c2)c2ccc(O)cc12,/,-20%,?,0.52µM*,9%,-5%
O=C(COc1ccc(Br)cc1CNCCc1ccccc1)NCc1ccccc1,3%,-3%,12µM*,7.3µM*,-22%,?
COc1cccc(C(=O)NNc2nc(C)cc(C)n2)c1,5%,0%,-4%,-4%,-4%,-2%
Cc1cccc(OC(=O)c2nc(SCc3ccccc3F)ncc2Cl)c1,-5%,-8%,-3%,-15%,5%,/
O=C(COc1ccc(Cl)cc1)Nc1ncc([N+](=O)[O-])s1,5%,-14%,26µM*,23µM*,13%,-19%
COc1cc2[nH]c(=O)n(CCC(=O)N3CC=C(c4ccccc4)CC3)c(=O)c2cc1OC,5%,-6%,2%,-3%,-3%,-4%
Cc1nn(Cc2ccc([N+](=O)[O-])cc2)c(=O)n1N(C)c1ncc(C(F)(F)F)cc1Cl,7%,0%,?,11µM*,-26%,-5%
Cc1cccc(N2CCN(C(=O)c3c(C)nn(Cc4ccccc4Cl)c3C)CC2)c1C,4%,-9%,9.2µM*,10µM*,12%,-7%
Cc1cccc(OCCCCn2c(CO)nc3ccccc32)c1,/,-4%,?,?,-17%,-12%
COc1cccc2[nH]c3c(N4CCC5(CC4)OCCO5)ncnc3c12,4%,-7%,?,23µM*,0%,1%
CCCCC(=O)NC(=S)Nc1ccc(S(=O)(=O)N2CCCC2)cc1,5%,-4%,-21%,?,-5%,-8%
CCOc1ccc(CCNC(=O)c2ccc3c(c2)N(Cc2ccccc2F)C(=O)c2ccccc2S3=O)cc1OCC (stereo unspecified),7%,-15%,?,23µM*,2%,/
Cc1ccsc1/C=N/n1c(-c2ccncc2)n[nH]c1=S,-6%,-5%,?,-14%,4%,?
CCN1CCc2c(sc(NC(=O)c3ccc(S(=O)(=O)N(C)CC4CCCO4)cc3)c2C(N)=O)C1 (stereo unspecified),5%,-1%,-36%,21µM*,-24%,-9%
Brc1ccc2c(c1)C(c1cccnc1)=NNC(c1cccs1)=N2,11%,-4%,?,?,-6%,2%
CCOc1ccc2[nH]c(SCC(=O)OC)c([N+](=O)[O-])c2c1,-1%,3%,6.5µM*,4.6µM*,?,-16%
O=C(/C=C/c1cccnc1)c1ccc(O)cc1,/,-5%,?,15µM*,-11%,-10%
O=[N+]([O-])c1ccc(C[n+]2cccc(O)c2)cc1,0%,0%,5%,2%,4%,0%
c1ccc([C@H]2CN3C(=N2)Sc2ccccc23)cc1,-6%,2%,18µM*,?,-37%,?
SMILES,TDP1 block,KAT2A inh,DT40 TDP1 CPT,TDP1 cell noCPT,VDR inh,PLK1 PBD inh
O=C(COc1ccc(Cl)cc1Cl)N(c1ccccn1)C1CCCCC1,-2%,-2%,26µM*,?,-19%,-8%
CC(=O)Nc1ccc(NC(=S)NC(=O)/C=C/c2ccc(Cl)cc2)cc1,3%,-7%,-6%,?,1%,?
Nc1o[nH]c(=O)c1C1CCCCC1,/,/,-10%,3%,3%,-11%
CCOc1ccc(NCc2cccn2-c2nnc(N3CCC(C(=O)NCc4cccc(OC)c4)CC3)s2)cc1,6%,-5%,?,6.5µM*,-18%,/
CCOc1ccccc1N(CC(=O)N1CCc2ccccc2C1)S(=O)(=O)c1ccccc1,-5%[12.3 µM],-8%,?,?,-6%,/
Cc1ccc(/C=N/N2CCN(C3c4ccccc4-c4ccccc43)CC2)o1,/,-5%,?,18µM*,-16%,-13%
CCOc1ccc(NC(=S)NCc2cccnc2)cc1,1%,1%,22%,-26%,8%,-5%
COc1ccc(-n2nc3c(c2NC(=O)CCCl)CSC3)cc1,/,?,?,18µM*,6%,-5%
COc1cc(C(=O)N2c3ccccc3CCC2C)cc(OC)c1OC (stereo unspecified),/,-3%,18µM*,9.2µM*,6%,0%
O=C1C(Nc2cccc(O)c2)=C(N2CCCCC2)C(=O)c2ccccc21,7%,-5%,8.2µM*,7.3µM*,?,-19%
N#Cc1ccccc1S(=O)(=O)N1CCC(C(=O)NCc2ccccc2CN2CCCC2)CC1,0%,-1%,-30%,-24%,0%,3%
